# Reference: PubChem BioAssay AID1159580 (chemical genetic matrix, 2015)
# Several values for one entry are separate records, joined by “and”; a condition that tells them apart may be missing. Equal values may be shown once. The whole screen tested about 5,500 compounds, of which about 2,000 (36%) were called active. Not shown: some 18% with an inconclusive outcome. Some of the results follow. Unmarked numbers belong to inactive results. No stated cut-off is given here; in the data, active means normalized growth mostly below about 0.91 (no sharp cut-off); inconclusive means no clear call, values can overlap the other calls; inactive means mostly above about 0.92.
# Test: chemical genetic growth profiling, strain panel (AID 1159580);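 further: tested at 20 µM; growth read once vehicle control cultures reached saturation at 30 °C; 1 = growth at the plate median or of vehicle wells; lower values mean less growth of the strain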
# Conditions: S. cerevisiae deletion strains, growth OD
compound,measurement,setting,value
O=C1C=C2C(=CCOC2O)O1 (stereo unspecified),normalized growth,"locus YAL013W, strain DEP1, active compounds read low",0.922
same,normalized growth,"locus YAL021C, strain ccr4, active compounds read low",0.679 (active)
same,normalized growth,"locus YAL026C, strain drs2, active compounds read low",0.644 (active)
same,normalized growth,"locus YAL030W, strain snc1, active compounds read low",0.781 (active)
same,normalized growth,"locus YBL061C, strain skt5, active compounds read low",0.796 (active)
same,normalized growth,"locus YBR009C, strain hhf1, active compounds read low",0.71 (active)
same,normalized growth,"locus YBR021W, strain FUR4, active compounds read low",0.762 (active)
same,normalized growth,"locus YBR023C, strain chs3, active compounds read low",0.784 (active)
same,normalized growth,"locus YBR171W, strain sec66, active compounds read low",0.672 (active)
same,normalized growth,"locus YBR229C, strain ROT2, active compounds read low",0.991
same,normalized growth,"locus YBR231C, strain swc5, active compounds read low",0.73 (active)
same,normalized growth,"locus YBR279W, strain paf1, active compounds read low",0.78 (active)
same,normalized growth,"locus YCL011C, strain gbp2, active compounds read low",0.759 (active)
same,normalized growth,"locus YCL016C, strain dcc1, active compounds read low",0.73 (active)
same,normalized growth,"locus YCL029C, strain bik1, active compounds read low",0.913
same,normalized growth,"locus YCL069W, strain vba3, active compounds read low",0.752 (active)
same,normalized growth,"locus YCR088W, strain abp1, active compounds read low",0.792 (active)
same,normalized growth,"locus YDL005C, strain med2, active compounds read low",0.881 (active)
same,normalized growth,"locus YDL035C, strain GPR1, active compounds read low",0.776 (active)
same,normalized growth,"locus YDL040C, strain nat1, active compounds read low",0.887 (active)
same,normalized growth,"locus YDL074C, strain BRE1, active compounds read low",0.678 (active)
same,normalized growth,"locus YDL101C, strain DUN1, active compounds read low",0.851 (active)
same,normalized growth,"locus YDL134C, strain PPH21, active compounds read low",0.9
same,normalized growth,"locus YDL185W, strain tfp1, active compounds read low",0.789 (active)
same,normalized growth,"locus YDL192W, strain arf1, active compounds read low",0.789 (active)
same,normalized growth,"locus YDR001C, strain nth1, active compounds read low",0.846 (active)
same,normalized growth,"locus YDR069C, strain doa4, active compounds read low",0.652 (active)
same,normalized growth,"locus YDR101C, strain arx1, active compounds read low",0.8 (active)
same,normalized growth,"locus YDR137W, strain rgp1, active compounds read low",0.335 (active)
same,normalized growth,"locus YDR150W, strain NUM1, active compounds read low",0.831 (active)
same,normalized growth,"locus YDR159W, strain sac3, active compounds read low",0.847 (active)
same,normalized growth,"locus YDR162C, strain NBP2, active compounds read low",0.258 (active)
same,normalized growth,"locus YDR195W, strain ref2",0.927
same,normalized growth,"locus YDR297W, strain sur2, active compounds read low",0.797 (active)
same,normalized growth,"locus YDR318W, strain mcm21, active compounds read low",0.793 (active)
same,normalized growth,"locus YDR334W, strain swr1, active compounds read low",0.845 (active)
same,normalized growth,"locus YDR335W, strain msn5, active compounds read low",0.698 (active)
same,normalized growth,"locus YDR388W, active compounds read low",0.864 (active)
same,normalized growth,"locus YDR392W, strain spt3, active compounds read low",0.555 (active)
same,normalized growth,"locus YDR502C, strain sam2, active compounds read low",0.763 (active)
same,normalized growth,"locus YEL003W, strain gim4, active compounds read low",0.659 (active)
same,normalized growth,"locus YEL037C, strain rad23, active compounds read low",0.82 (active)
same,normalized growth,"locus YEL061C, strain CIN8 (second series), active compounds read low",0.759 (active)
same,normalized growth,"locus YEL061C, strain CIN8, active compounds read low",0.848 (active)
same,normalized growth,"locus YER015W, strain faa2, active compounds read low",0.635 (active)
same,normalized growth,"locus YER016W, strain bim1, active compounds read low",0.833 (active)
same,normalized growth,"locus YER110C, active compounds read low",0.597 (active)
same,normalized growth,"locus YER111C, strain swi4, active compounds read low",0.938
same,normalized growth,"locus YER155C, strain BEM2 (second series), active compounds read low",0.303 (active)
same,normalized growth,"locus YER155C, strain BEM2, active compounds read low",0.962
same,normalized growth,"locus YER167W, strain BCK2, active compounds read low",0.795 (active)
same,normalized growth,"locus YFR010W, strain ubp6, active compounds read low",0.613 (active)
same,normalized growth,"locus YGL078C, strain dbp3, active compounds read low",0.869 (active)
same,normalized growth,"locus YGL086W, strain mad1, active compounds read low",0.806 (active)
same,normalized growth,"locus YGL167C, strain pmr1, active compounds read low",0.846 (active)
same,normalized growth,"locus YGL173C, strain kem1, active compounds read low",0.707 (active)
same,normalized growth,"locus YGL227W, strain vid30, active compounds read low",0.843 (active)
same,normalized growth,"locus YGL240W, strain doc1, active compounds read low",0.487 (active)
same,normalized growth,"locus YGL248W, strain PDE1, active compounds read low",0.883 (active)
same,normalized growth,"locus YGL253W, strain hxk2, active compounds read low",0.657 (active)
same,normalized growth,"locus YGR078C, strain PAC10, active compounds read low",0.702 (active)
same,normalized growth,"locus YGR135W, strain pre9, active compounds read low",0.784 (active)
same,normalized growth,"locus YGR229C, strain SMI1, active compounds read low",0.366 (active)
same,normalized growth,"locus YGR252W, strain gcn5, active compounds read low",0.462 (active)
same,normalized growth,"locus YHR013C, strain ard1, active compounds read low",0.589 (active)
same,normalized growth,"locus YHR027C, strain rpn1, active compounds read low",0.71 (active)
same,normalized growth,"locus YHR030C, strain SLT2, active compounds read low",0.9 (active) and 0.845 (active)
same,normalized growth,"locus YHR079C, strain IRE1 (second series), active compounds read low",0.858 (active)
same,normalized growth,"locus YHR079C, strain IRE1, active compounds read low",0.84 (active)
same,normalized growth,"locus YHR094C, strain hxt1, active compounds read low",0.948
same,normalized growth,"locus YHR129C, strain ARP1, active compounds read low",0.855 (active)
same,normalized growth,"locus YHR142W, strain chs7, active compounds read low",0.684 (active)
same,normalized growth,"locus YHR200W, strain rpn10, active compounds read low",0.91 (active)
same,normalized growth,"locus YIL066C, strain RNR3, active compounds read low",0.776 (active)
same,normalized growth,"locus YIL073C, strain SPO22, active compounds read low",0.5 (active)
same,normalized growth,"locus YIL125W, strain kgd1, active compounds read low",0.886 (active)
same,normalized growth,"locus YIR030C, strain dcg1, active compounds read low",0.911 (active)
same,normalized growth,"locus YJL092W, strain hpr5, active compounds read low",0.744 (active)
same,normalized growth,"locus YJL095W, strain BCK1 (second series), active compounds read low",0.833 (active)
same,normalized growth,"locus YJL095W, strain BCK1, active compounds read low",0.795 (active) and 0.859 (active)
same,normalized growth,"locus YJL115W, strain asf1, active compounds read low",0.961
same,normalized growth,"locus YJL129C, strain trk1, active compounds read low",0.769 (active)
same,normalized growth,"locus YJL134W, strain LCB3, active compounds read low",0.961
same,normalized growth,"locus YJL154C, strain vps35, active compounds read low",0.859 (active)
same,normalized growth,"locus YJL164C, strain tpk1, active compounds read low",0.757 (active)
same,normalized growth,"locus YJL166W, strain qcr8, active compounds read low",0.667 (active)
same,normalized growth,"locus YJL168C, strain set2, active compounds read low",0.939
same,normalized growth,"locus YJL187C, strain SWE1 (second series), active compounds read low",0.829 (active)
same,normalized growth,"locus YJR043C, strain POL32, active compounds read low",0.882
same,normalized growth,"locus YJR066W, strain TOR1, active compounds read low",0.831
same,normalized growth,"locus YJR075W, strain HOC1, active compounds read low",0.805 (active)
